# Screening results: PubChem, National Center for Advancing Translational Sciences (NCATS)
# In the library only some 9.2% were active in any assay of this set; here they are far more common.
# ELG1 DNA repair – ELG1-dependent DNA repair inhibition; AID 504467; HEK293T ELG1-luciferase reporter, luminescence, 16 h; DNA damage induced by 5-fluorouridine; Potency, µM (titrated, usually from 46.1 µM), for inactives: at the top dose activity change, negative = inhibition, actives largely listed as inhibitors; 2.3% of 330,000 active; further: on the % scale 0 is the no-effect control and ±100 the full control effect; nearly all actives have a fitted effect of over 55% in size
#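 Reporter activity after DNA damage by 5-fluorouridine is monitored. Compound-treated cells incubate 16 hr at 37 °C, then ONE-Glo is added for 30 min before luminescence reading.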
# FLuc modulator – counter-screen for miR-21 project: firefly luciferase inhibitors or activators; P08659; purified FLuc, Km substrates, luminescence inhibition; Potency, µM (doses to about 57.5 µM), for the others: at the top dose activity change, negative = inhibition, usual class: inhibitors; 6.9% of 360,000 active; AID 588342;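 further: plate controls were vehicle for no effect and reference inhibitor for full effect; nearly all actives have a fitted effect of over 55% in size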
# Target sequence (P08659 whole entry, looked up): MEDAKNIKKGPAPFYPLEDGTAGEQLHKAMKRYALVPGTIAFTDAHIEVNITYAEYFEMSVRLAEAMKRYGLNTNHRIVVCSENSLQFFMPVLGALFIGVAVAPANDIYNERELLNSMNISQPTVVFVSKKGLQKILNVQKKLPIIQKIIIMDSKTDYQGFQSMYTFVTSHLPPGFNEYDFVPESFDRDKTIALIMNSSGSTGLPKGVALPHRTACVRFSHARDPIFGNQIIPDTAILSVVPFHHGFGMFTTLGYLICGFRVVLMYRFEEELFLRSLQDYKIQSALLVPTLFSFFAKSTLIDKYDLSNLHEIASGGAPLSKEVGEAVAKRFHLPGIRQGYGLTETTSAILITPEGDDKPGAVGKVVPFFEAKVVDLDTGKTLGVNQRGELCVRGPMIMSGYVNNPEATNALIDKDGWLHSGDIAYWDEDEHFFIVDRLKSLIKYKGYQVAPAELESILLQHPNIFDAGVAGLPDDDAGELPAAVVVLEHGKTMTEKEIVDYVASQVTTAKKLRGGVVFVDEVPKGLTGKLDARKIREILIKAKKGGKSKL
#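 Purified P. pyralis luciferase (10nM final) with 10uM D-luciferin and 10uM ATP (Km levels) in 50mM Tris acetate pH 7.5, 10mM Mg acetate, 0.01% Tween-20, 0.05% BSA; qHTS 6-point titration, ~60 µM downward; luminescence read.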
# SMN2 splice up – increases expression of the SMN2 splice variant. HEK293 SMN2-luciferase splicing reporter, luminescence, 30-36 h. Potency, µM (doses to about 46.1 µM), for inactives: top-dose activity change, positive = activation, usual class: activators. 2.8% of 210,000 active; further: % of control where 0% means no effect; nearly all actives have a fitted effect of over 55% in size
#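 HEK293 cells carry an SMN2 minigene-luciferase reporter in which exon 7 inclusion puts luciferase in frame. Cells were seeded at 2000 cells/well, attached for 10-12 hours, then exposed to compounds for 30-36 hours at 37C before ONE-Glo luminescence.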
# Rab9 promoter act – activates the Rab9 promoter; Huh7 Rab9 promoter-luciferase reporter, luminescence, 24 h; Potency, µM (series often up to 9.22 µM), for inactives: at the top dose activation, negative = inhibition, hits mostly activators; 2.8% of 320,000 active; further: % of control where 0% means no effect; nearly all actives have a fitted effect of over 60% in size
#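 Rab9 promoter-driven luciferase in stably transfected Huh7 cells; 1500 cells/well rested 2 h, exposed to compound in DMSO for 24 h at 37 °C, 5% CO2. Luminescence read 10 min after adding luciferase reagent at ambient temperature.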
# NPC1 prom act – NPC1 promoter activation; Huh7 NPC1 promoter luciferase reporter, 24 h; 2.4% of 320,000 active; Potency, µM (highest dose often 9.22 µM), without a hit: at the top dose activation, actives largely listed as activators; further: % of control where 0% means no effect; nearly all actives have a fitted effect of over 60% in size
#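 Stably transfected Huh7 (NPC1 promoter→luciferase), 1500 cells/well in Opti-MEM + 10% FBS, 2 h settle, then compound 24 h at 37 °C. Luminescence after 10 min with Amplite reagent.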
# ELG1 genotox – induces genotoxicity in HEK293T cells with luciferase-tagged ELG1; HEK293T ELG1-luciferase reporter, luminescence, 16 h; Potency, µM (series often up to 46 µM), for the others: at the top dose activity change, positive = activation, most hits filed as activators; 1.3% of 330,000 active; further: % of control where 0% means no effect; nearly all actives have a fitted effect of over 60% in size
#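 Screening used a luciferase reporter fused to human ELG1 in HEK293T cells. Luminescence was read on a CCD plate imager after 16 hr exposure and 30 min ONE-Glo incubation.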
# Starred values were filed as active, the others as inactive; ? = inconclusive; · = no result given; [ ] = dose if it differs, or a comment. The call rests on the fitted dose curve; in most records, active means well fitted curve in the direction sought with a large enough effect; inconclusive means small, poorly fitted or top-dose-only effect, or another doubt; inactive means no such curve, though single readings can be large; an effect the other way counts as inactive or inconclusive. Potency means the concentration at half of the fitted maximal effect.
SMILES,ELG1 DNA repair,FLuc modulator,SMN2 splice up,Rab9 promoter act,NPC1 prom act,ELG1 genotox
COCCSc1nnc(NC(=O)CSc2ccccc2)s1,0%,-5%,5%,12%,9%,3%
CCOC(=O)N1CCc2c(sc(NC(=O)c3ccc(Cl)s3)c2C(N)=O)C1,-13%,11µM*,-92%,2%,-1%,-10%
CCc1nc2ccccc2c(C(=O)Oc2cccc3cccnc23)c1C,?,15µM*,-19%,12%,7%,-10%
Cc1ccccc1NC(=O)c1ccc2nc(N3CCOCC3)sc2c1,?,-11%,·,?,-2%,12%
CC1CCN(C(=O)c2cc(-c3ccc4c(c3)OCO4)on2)CC1,?,2.7µM*,·,1.1µM*,0.63µM*,2.9µM*
Cc1cc(NC(=O)Nc2csc3c2CCCC3)ccc1Br,·,?,-1%,·,·,·
CCOc1ccccc1NC(=O)NNS(=O)(=O)c1cc(OC)ccc1OC,-5%,0%,·,1%,-3%,-1%
COC(=O)c1ccc(C(NC(=O)OCc2ccccc2)/C(F)=C/[C@@H](C)C(=O)NCCN2CCOCC2)cc1 (stereo not given in full),·,·,-7%,·,·,·
CCOc1ccccc1C(=O)NCC(=O)NNC(=O)CN(C)S(=O)(=O)c1ccc(Cl)cc1,?,15%,·,-6%,-1%,3%
O=Cc1ccc(CO)o1,·,·,4%,·,·,·
C#CCOCCOCCOCCNc1nc(N2CCN(C(=O)CCCCCCCCCCNC(=O)[C@H](CCCCN)n3cc(CCO)nn3)CC2)nc(N2CCN(C(=O)CCCCCCCCCCNC(=O)[C@H](CCCCN)n3cc(C[C@@H](C)CC)nn3)CC2)n1,?,3%,·,3%,-1%,2%
CC1=C(C(=O)Nc2ccc(C)cc2C)C(c2ccc(C(C)C)cc2)n2nc(C(F)(F)F)nc2N1 (stereo not given),·,-4%,-7%,·,·,·
CCOc1cc(Br)c(CN2C(=O)NC3(CCCCCC3)C2=O)cc1OCC,4%,2%,·,-3%,1%,-37%
COc1ccc(-c2cccc3c2NC(=O)C3=O)cc1OC,25%,·,·,·,·,5%
CCC(=O)N1CCc2cc(S(=O)(=O)CCC(=O)Nc3ccc(C)cn3)ccc21,0%,0%,-1%,-7%,-3%,0%
CCOCC(=O)Nc1ccc(Br)c(C)c1,?,?,6%,?,16%,?
CCOC(=O)CNc1c(-c2ccccc2)nc2ccc(Cl)cn12,?,9.5µM*,0%,23%,28%,9%
COc1ccc(N2CCN(C(=O)CN3CCSc4ccccc43)CC2)cc1,·,1%,·,·,·,·
CCOC(=O)c1nnn(CC(=O)N2N=C(c3ccccc3)CC2c2ccccc2)c1C(=O)OCC (stereo not given),8%,2%,-21%,-4%,-1%,1%
O=C(OCC(=O)N1CCC(Cc2ccccc2)CC1)c1ccc(CO)cc1,-8%,6%,·,-7%,-5%,0%
O=C1NC(c2ccc(Cl)cc2)Nc2ccccc21 (stereo not given),2%,1%,·,1%,-10%,0%
Cc1cc(C(=O)COC(=O)c2ccc3c(c2)OCO3)c(C)n1CC1CCCO1 (stereo not given),?,2.1µM*,18%,1.3µM*,1.6µM*,?
O=C(/C=C/c1ccc[nH]1)c1ccccc1,?,12µM*,-6%,?,23%,8%
N/C(=N\OC(=O)Cc1ccc(-c2ccccc2)cc1)c1ccccn1,?,?,-33%,5%,18%,?
Cc1nc2ccccc2cc1C(=O)N(C)Cc1ccccc1,1%,-6%,·,-1%,-2%,-7%
SMILES,ELG1 DNA repair,FLuc modulator,SMN2 splice up,Rab9 promoter act,NPC1 prom act,ELG1 genotox
COc1ccc(CNC(=O)c2ccc(NC(=O)N3CCSc4ccccc43)cc2)cc1,·,-2%,15%,·,·,·
Cc1nn(-c2ccccc2)c(Cl)c1/C=N/Nc1ccc(Cl)c(C(=O)O)c1,?,0.6µM*,0.45µM*,0.079µM*,0.089µM*,0.18µM*
CCC/C(C)=C/c1ccc(CC)cn1,?,9.5µM*,·,0%,1%,0%
Cc1ccc2c(COC(=O)c3ccccc3Cl)cc(=O)oc2c1,?,0.85µM*,·,19%,?,15µM*
CC(C)c1ccc(N=Cc2c(O)c3ccccc3oc2=O)cc1,?,0.38µM*,·,2%,-6%,18%
COCCCN=C1NN=C(c2cc(C)n(Cc3ccco3)c2C)CS1,?,2.7µM*,?,10%,6.3µM*,3.3µM*
CC(C)(C)c1nc2ccc(NS(=O)(=O)c3ccc(F)c(F)c3F)cc2[nH]1,-4%,3%,·,0%,-2%,0%
Cc1ccc2nc(Cl)nc(-c3ccccc3)c2c1,3%,4%,·,-8%,-3%,-4%
N/C(=N\OC(=O)Cc1cccs1)c1cccc([N+](=O)[O-])c1,?,?,-3%,-2%,-3%,5%
COc1ccccc1-n1c(SCC(=O)Nc2ccc(NC(C)=O)cc2)nc2c([nH]c3ccccc32)c1=O,10µM*,-11%,·,1%,-1%,9%
O=C(CNC(=O)c1cccs1)OCc1ccc(Br)cc1,2%,2%,·,4%,1%,-3%
Cc1c(C)c(C)c(S(=O)(=O)Nc2ccc3[nH]c(=O)[nH]c3c2)c(C)c1C,1%,0%,·,-8%,-9%,-14%
Cc1ccc2nc(N3C(=O)C(O)=C(C(=O)c4cc5ccccc5o4)C3c3cccs3)sc2c1 (stereo not given),?,4.8µM*,9%,21%,27%,?
Cc1c(CCC(=O)NCCCC(=O)O)c(=O)oc2cc3oc4c(c3cc12)CCCC4,?,19µM*,·,2%,0%,6%
Cc1ccccc1C(=O)c1cccn1CC(=O)NCCCc1ccccc1,-6%,-7%,·,0%,-2%,2%
Cc1ccc2c(c1)C=CC(C#N)N2C(=O)c1ccccc1 (stereo not given),1%,-7%,6.3µM*,-18%,-17%,9%
Cc1ccc(CNCC(=O)Nc2ccc(C)cc2Br)cc1,?,?,12%,5%,-3%,6%
CN(C)c1ccc(C(C#N)c2ccc(Cl)cc2)nn1 (stereo not given),-6%,1%,-13%,0%,12%,-1%
CCCOc1ccc(C(=O)CCC(=O)OCC(=O)Nc2cccc(S(N)(=O)=O)c2)cc1,?,11µM*,·,-6%,0%,2%
O=C1c2ccccc2C(=O)N1CCC1=CCCCC1,?,15µM*,21%,10%,6%,?
COc1ccccc1NC(=O)Nc1nc(CC(=O)N2CCN(c3ccccc3OC)CC2)cs1,?,17µM*,·,-1%,-12%,-11%
O=C(OCCOCCN=C1NS(=O)(=O)c2ccccc21)c1ccccc1Br,?,0%,·,7%,1%,3%
Cc1cc(/C=C(\C#N)c2nnc(N3CCOCC3)n2-c2ccccc2)c(C)n1-c1ccccc1,-9%,17µM*,-18%,-7%,0%,1%
O=C(COC(=O)c1cc(=O)[nH]c2ccccc12)c1ccccc1,-6%,2.7µM*,5%,0%,0%,-8%
